Source: PubChem
miR-122 sensor: blocks miR-122 activity in Huh7 sensor cells; 340,000 compounds, 0.3% hits; activation (reporter increase), % at 12.5 µM; Huh7 miR-122 Renilla luciferase sensor, 48 h; neutral wells = 0, positive control = 100;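 active means mean replicate activation score at least 90 and every replicate individually at or above 90; inconclusive means only one of the two criteria met; inactive means neither criterion met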;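 further: higher luciferase means less miR-122 activity so hits act as miR-122 inhibitors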
esBAF inh: blocks esBAF chromatin remodeling in mouse ES cells | Bmi1-luciferase knock-in reporter, 24 h; 100% = twice the neutral-well signal | reporter increase, % at 12.5 µM | 350,000 compounds, 2% hits | AID 602393; in the data active means activation above about 40%; inconclusive means no clear call, values can overlap the other calls;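 further: 0% = median of the plate's neutral control wells and 100% = double that signal; a rise in the Bmi1 reporter signal indicates esBAF inhibition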
Wnt bcat act: activates Wnt/beta-catenin signaling in a reporter cell assay; 300,000 compounds, 1.2% hits; AID 743398; activation, % at 9.35 µM; activator, plate reader; in the data active means activation above about 30%, passing the limit was not always enough; inconclusive means no clear call, values can overlap the other calls;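 further: 0% = neutral control wells and 100% = positive control wells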
HIV Env fusion: inhibitors of HIV Env-mediated cell fusion | inhibition, % at 12.3 µM | AID 651610 | HeLa-JRFL Env/CEM21 cell fusion, luciferase | 360,000 compounds, 1.1% hits;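 active means mean replicate inhibition score of at least 50 and every replicate individually at or above 50; inconclusive means only one of the two criteria met; inactive means mean below 50 and not all replicates reaching 50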;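 further: 0% = plate neutral controls and 100% = maraviroc near 300 nM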
MITF TRPM1 HTS: increases MITF-driven TRPM1 promoter luciferase signal; activation, % at 12.5 µM; 300,000 compounds, 0.75% hits; SK-MEL-5 TRPM1-promoter luciferase, 24 h; % of positive control, neutral wells = 0;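 active means mean activation of at least 80% with every replicate also reaching 80%; inconclusive means mean reaches 80% but some replicate falls short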;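 further: 0% = neutral control wells and 100% = parthenolide positive control wells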
Numbers without * were called inactive; ? = inconclusive; / = not tested or not shown; [ ] = dose if it differs, or a comment. Only some compounds are listed: those with a hit (about 3.4% of all), similar ones and a draw of the others.

SMILES | miR-122 sensor | esBAF inh | Wnt bcat act | HIV Env fusion | MITF TRPM1 HTS
CN(C)c1cccc(O)c1 | -1.7 | 5.7 | 7.9 | / | -0.4
CO[C@H]1CN(C)C(=O)c2ccc(NC(=O)C3CCCCC3)cc2OC[C@@H](C)N(C(=O)c2ccccc2)C[C@H]1C | -7.9[16.7 µM] | 6.7 | / | -22.1[16.7 µM] | /
C[C@@H]1CN([C@H](C)CO)S(=O)(=O)c2ccc(C#CCN(C)C)cc2O[C@H]1CN(C)Cc1cccnc1 | 6.6[16.7 µM] | -0.2 | / | -35.5[16.7 µM] | /
Oc1ccc(Cl)cc1CNc1ccc(Br)cn1 | -13.8 | 75.4* | / | -188.6 | 74.0
O=C(Nc1ccc2nc(-c3ccccc3)[nH]c2c1)c1ccco1 | 1.9 | 54.4* | 53.5* | -87.6 | /
Cc1ccc(S(=O)(=O)N(C)C[C@@H]2Oc3ccc(N(C)C)cc3CC(=O)N([C@H](C)CO)C[C@@H]2C)cc1 | -5.8[16.7 µM] | 1.6 | / | / | /
CCOc1ccc(CC(=O)Nc2sc(Cc3ccccc3)cc2C(N)=O)cc1OCC | -3.1 | -3.0 | -4.2 | / | -4.4
COc1nc(-c2ccccc2Cl)ccc1C#N | -10.3 | 2.6 | / | 56.1* | -2.1
O=c1c2ccccc2cnn1CCOc1cccc(Br)c1 | 1.8 | 49.0* | 20.9 | -42.6 | -2.3
O=C(C[C@@H]1C[C@@H]2c3cc(NC(=O)Nc4ccccc4)ccc3O[C@@H]2[C@H](CO)O1)NCCN1CCCCC1 | 0.6[16.7 µM] | -7.0 | / | -25.1[16.7 µM] | /
CCO[C@@H]1OC(C(=O)N2CCN(C)CC2)=C[C@H](c2ccccc2)[C@H]1CCCO | / | / | / | 1.3[16.7 µM] | /
Cn1c(Nc2ccccc2)nc2ccccc21 | -5.1 | 35.7 | 3.7 | -14.2 | 22.7
Cc1ccc(C)c(NC(=O)c2cc3ccccn3n2)c1 | 4.3 | 32.7 | 50.4* | -112.0 | 45.3
Cc1ccc(NC(=S)N/C(=N/S(=O)(=O)c2ccccc2)c2ccccc2)cc1 | 10.9 | 54.9* | -3.3 | -161.2 | 36.8
Cc1ccc(NC(=S)NCc2ccc3c(c2)OCO3)cc1C | / | / | / | -7.7 | -14.4
Cc1ccc(S(=O)(=O)N[C@@H]2C=C[C@H](CC(=O)O)O[C@H]2CO)cc1 | / | 1.7 | / | 12.3[16.7 µM] | /
C=CC[C@H](CC(=O)NCCO)C(=O)N[C@H](COC(=O)[C@@H](CC=C)Cc1ccc(F)cc1)c1ccccc1 | -23.8 | -3.7 | -4.1 | 43.4 | -2.8
CC1(C)CSC(=NCCc2ccccc2)N1 | 1.7 | 44.6* | -2.1 | 0.2 | 17.5
COc1ccc(CNC(=O)C(c2ccco2)N(C(=O)c2csnn2)c2cccc(C)c2C)cc1 (configuration not stated) | 97.4* | 5.4 | / | / | -4.9
CCc1ccc(-c2cc(C(=O)N/N=C/c3ccco3)[nH]n2)cc1 | / | / | 2.8 | 3.6 | 36.9
CC(C)NC(=O)N(C)C[C@H]1Oc2ccc(NC(=O)Nc3ccc(C(F)(F)F)cc3)cc2CC(=O)N([C@@H](C)CO)C[C@@H]1C | -4.1[16.7 µM] | -4.6 | / | 10.4[16.7 µM] | /
Cc1noc(C)c1S(=O)(=O)Nc1ccc2c(c1)CC(=O)N([C@H](C)CO)C[C@H](C)[C@H](CN(C)S(=O)(=O)c1ccccc1)O2 | -1.0[16.7 µM] | 0.3 | / | 46.8[16.7 µM] | /
CC(C)NC(=S)N(C)C1(c2ccccc2Cl)CCCCC1=O (configuration not stated) | / | / | -1.6 | -18.7 | 6.4
CC1CC(NS(=O)(=O)c2cc3c4c(c2)CCN4C(=O)CC3)CC(C)(C)C1 (configuration not stated) | / | -4.5 | 3.0 | 60.8* | 1.1
CO[C@H]1CN(C)C(=O)c2ccc(NC(=O)C3CC3)cc2OC[C@H](C)N(CC2CC2)C[C@@H]1C | / | -16.4 | / | / | /
SMILES | miR-122 sensor | esBAF inh | Wnt bcat act | HIV Env fusion | MITF TRPM1 HTS
CCOC(=O)C1=C(C)N(C[C@@H]2CC[C@@H](Cc3ccc(-c4ccccc4)cc3)O2)C(=O)NC1c1ccc(Cl)cc1 (some centres not stated) | -6.6 | 13.1 | -2.2 | 48.1 | -1.1
C[C@@H]1CN([C@@H](C)CO)S(=O)(=O)c2ccc(-c3ccccc3)cc2O[C@@H]1CN(C)C | -1.9[16.7 µM] | 0.8 | / | 0.1[16.7 µM] | /
Cn1c(=O)c2c(nc(Br)n2Cc2ccc3ccccc3c2)n(C)c1=O | 36.5 | -29.7 | / | 58.5* | -7.1
O=C(Nc1cccc(F)c1)c1ccc(-c2ccccc2C(F)(F)F)o1 | / | / | 16.1 | -60.6 | /
Cc1ccc(S(=O)(=O)Nc2ccc3c(c2)C(=O)N([C@H](C)CO)C[C@@H](C)[C@H](CN(C)S(C)(=O)=O)O3)cc1 | -3.9[16.7 µM] | -2.1 | / | -7.1[16.7 µM] | /
Cc1ccc(/C=C(\C#N)C(=O)NCC2CCCO2)o1 (configuration not stated) | 22.3 | 13.4 | 78.3* | -0.1 | 10.0
CO[C@H]1CN(C)C(=O)c2cc(NS(=O)(=O)c3cn(C)cn3)ccc2OC[C@@H](C)N(Cc2cccc(F)c2)C[C@@H]1C | / | 0.1 | / | / | /
CCCC(=O)Nc1ccc2c(c1)OC[C@@H](C)N(CCC(F)(F)F)C[C@@H](C)[C@@H](OC)CN(C)C2=O | 1.3[16.7 µM] | -2.5 | / | 5.7[16.7 µM] | /
COCCOC(=O)c1[nH]c2c(c1C)C(=O)CC(c1cc(OC)c(OC)c(OC)c1)C2 (configuration not stated) | / | 14.0 | 0.3 | 18.2 | -10.3
COc1ccccc1NS(=O)(=O)c1cc(NC(=O)c2ccco2)ccc1N1CCOCC1 | / | / | -1.3 | -87.2 | -16.5
COc1ccccc1/C=C/C=O | / | / | / | 4.8[16.7 µM] | /
COc1ccc(OC)c(N=CC2=C(O)CC(C)(C)CC2=O)c1 | 2.9 | 2.4 | / | / | 1.0
CCN(CC)CCn1c2c(c(SCC(=O)Nc3cc(OC)cc(OC)c3)nc1=O)CCC2 | 1.2 | -1.7 | -1.3 | 60.6* | -5.6
CCc1cc(-c2[nH]ncc2-c2ccc(OC)cc2)c(O)cc1O | -1.1 | 1.2 | -0.4 | 12.9 | -2.2
O=C(NCC[C@H]1CC[C@@H](NC(=O)C2CCC2)[C@@H](CO)O1)c1cnccn1 | / | -6.1 | / | -16.5[16.7 µM] | /
O=C(NC(=S)Nc1ccccn1)c1ccco1 | / | / | 26.9 | -25.9 | 50.4
COCC#Cc1ccc2c(c1)O[C@H](CN(C)Cc1ccc3c(c1)OCO3)[C@@H](C)CN([C@@H](C)CO)S2(=O)=O | 108.7*[16.7 µM] | -0.7 | / | 18.4[16.7 µM] | /
COc1ccccc1-c1ccc([C@H]2[C@H](C#N)N(C(=O)C3CC3)[C@H]2CO)cc1 | / | -13.0 | / | -7.5[16.7 µM] | /
C[C@H](NC(=O)N(C)C[C@@H]1OCc2ccccc2-c2c(n(C)c3ccccc23)C(=O)N([C@H](C)CO)C[C@H]1C)c1ccccc1 | / | 3.8 | / | 8.2[16.7 µM] | /
Cc1cc(C(=O)COC(=O)c2ccc(NC(=O)CC#N)cc2)c(C)n1CC(F)(F)F | -3.7 | 61.9* | 0.9 | -29.1 | /
CCNC1CCC(Nc2ccnc3cc(Cl)ccc23)CC1 (configuration not stated) | -1.8 | -7.3 | -3.6 | 74.1* | -23.8
C[C@@H]1CN([C@@H](C)CO)C(=O)c2cc(NC(=O)C3CCCCC3)ccc2O[C@H]1CN(C)Cc1ccncc1 | 6.3[16.7 µM] | 3.3 | / | 3.6[16.7 µM] | /
COC(=O)c1c(NC(C)=O)sc(C(=O)Nc2ccccc2F)c1C | / | / | 36.8* | -18.4 | 57.5
CNC[C@H]1Oc2ccc(NC(=O)Nc3ccc(OC)cc3)cc2CC(=O)N([C@@H](C)CO)C[C@@H]1C | -3.0[16.7 µM] | 4.1 | / | -0.9[16.7 µM] | /
CNc1sc(C(=O)c2cccs2)c(N)c1-c1nc2ccccc2s1 | 3.7 | / | / | / | 98.1*
O=C(CSc1nnnn1C1CCCCC1)Nc1cccc(NC(=O)c2ccco2)c1 | 10.0 | 7.6 | 59.8* | 21.5 | 10.5
O=C(C[C@@H]1C=C[C@@H](NC(=O)c2ccccc2)[C@@H](CO)O1)NCCc1ccncc1 | / | 2.7 | / | -11.1[16.7 µM] | /
O=[N+]([O-])c1cccc(-c2cnc3ccccc3n2)c1 | 4.9 | 52.1* | -0.4 | -27.0 | 40.9
